Only a selection was taken, and hits are over-represented in it overall.
Methyltransferases: Primary Screen for Target Class Profiling of Small Molecule Inhibitors of Methyltransferases; purified enzyme, MTase-Glo SAH luminescence; stronger effect = lower value; calls only at 40 µM; 25,000 tested, 3.9% active; AID 1745853, 2022; call rule not given here
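Each enzyme was reacted with SAM and its substrate, with compounds tested once at 40 uM; SAH formed was read by MTase-Glo luminescence.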
* hit, by the source's call. % is scaled to controls: 0 for no effect and ±100 for the full control effect.

Results for COc1ccccc1C(=O)N1CCCC(c2nnc3n2C(C(=O)O)CC3)C1 (stereo not drawn) ?
Methyltransferases: inactive

Results for CCc1ccc(N2C(=O)c3cc(-c4ccc(OC)cc4)nn3CC2(C)C(=O)NCc2ccccc2)cc1 (stereo not drawn) ?
Methyltransferases: inactive

How did CCN(CC)CCNC(=O)CCCc1nnc2n3nc(-c4ccccc4)nc3c3ccccc3n12 do in these assays?
Methyltransferases: active

What do the screens show for `O=C(O)C[C@H]1CCC(=O)[C@@H]1C/C=C\CCOC1OC(CO)C(O)C(O)C1O` (stereo partly drawn)?
Methyltransferases: inactive

What do the screens show for `CC(C)CCN1C(=O)c2cc3ccccc3n2CC1(C)C(=O)NC1CCCCC1` (stereo not drawn)?
Methyltransferases: inactive

Results for Cc1ccc(Cn2c(=O)c3ccccc3n3c(CCC(=O)N4CCC(Cc5ccccc5)CC4)nnc23)cc1 ?
Methyltransferases: inactive

What do the screens show for `CCOC(=O)c1cc2n(n1)CC(C)(C(=O)NCc1ccccc1)N(c1ccccc1C)C2=O` (stereo not drawn)?
Methyltransferases: inactive

Results for CC1(CO)CC(O)C2(C)CCC3(C)C(=CCC4C5(C=O)CCC(OC6OC(C(=O)O)C(O)C(O)C6OC6OC(C(=O)O)C(O)C(O)C6O)C(C)(C)C5CCC43C)C2C1 (stereo not drawn) ?
Methyltransferases: active

What do the screens show for `CCOC(=O)c1cc2n(n1)CC(C)(C(=O)NC1CCCC1)N(Cc1ccc(CC)cc1)C2=O` (stereo not drawn)?
Methyltransferases: inactive

Results for COc1cccc(C(=O)N2CCN(C(=O)COc3cccc(C)c3)CC2)c1OC ?
Methyltransferases: inactive

What do the screens show for `Cc1ccccc1N1C(=O)c2cc3sccc3n2CC1(C)C(=O)NC1CCCC(C)C1C` (stereo not drawn)?
Methyltransferases: inactive

Results for O=C(Cn1c(=O)oc2cc(S(=O)(=O)N3CCCC3)ccc21)NCCC1=CCCCC1 ?
Methyltransferases: inactive

Results for CCN1CCN(C(=O)c2cc3n(n2)CC(C)(C(=O)NC2CCCCCC2)N(C)C3=O)CC1 (stereo not drawn) ?
Methyltransferases: inactive

What do the screens show for `O=C(/C=C/c1ccccc1O)O[C@@H]1O[C@H](CO)[C@@H](O)[C@H](O)[C@H]1O`?
Methyltransferases: inactive

Results for CCc1cc2c(cc3n2CC(C)(C(=O)NC2CCCCCC2)N(Cc2ccccc2C)C3=O)s1 (stereo not drawn) ?
Methyltransferases: inactive

How did CC1(C)[C@@H](O)CC[C@]2(C)[C@H]3CC=C4[C@@H]5C[C@](C)(C(=O)O)CC[C@]5(C)CC[C@@]4(C)[C@]3(C)CC[C@@H]12 do in these assays?
Methyltransferases: active

What do the screens show for `CC#C[C@@H](CC(=O)O)c1ccc(OCc2cccc(-c3ccc(C(F)(F)F)cc3)c2)cc1`?
Methyltransferases: active

How did CCCN1C(=O)c2c(C(=O)NCc3cc(Br)ccc3OC)ncn2CC1(C)C(=O)NC1CCCC1 (stereo not drawn) do in these assays?
Methyltransferases: inactive

What do the screens show for `CNC(=O)CN1CCC(Oc2cc3c(Nc4cccc(Cl)c4F)ncnc3cc2OC)CC1`?
Methyltransferases: active

What do the screens show for `COC(=O)C1=CO[C@@H](O[C@@H]2O[C@H](CO)[C@@H](O)[C@H](O)[C@H]2O)[C@@H]2C(COC(C)=O)=C[C@H](O)[C@H]12`?
Methyltransferases: inactive

Results for CNCCNS(=O)(=O)c1cccc2cnccc12 ?
Methyltransferases: inactive

What do the screens show for `COc1ccc(C2CC(=O)c3cc(-c4nc(-c5cccc([N+](=O)[O-])c5)cs4)c(=O)n(-c4ccccc4N)c3C2)cc1` (stereo not drawn)?
Methyltransferases: active

How did CC(C)c1ccc2c(c1)C(=O)CC1C(C)(C(=O)O)CCCC21C (stereo not drawn) do in these assays?
Methyltransferases: inactive

Results for CCOC(=O)c1cc(C#N)c(N2CCC(C(=O)NS(=O)(=O)Cc3ccccc3)CC2)nc1C ?
Methyltransferases: inactive

Results for COc1cccc(C(=O)NC2CCN(c3cc(-c4cccs4)[nH]n3)CC2)c1OC ?
Methyltransferases: inactive

Results for OCCN1CCN(CCCN2c3ccccc3Sc3ccc(Cl)cc32)CC1 ?
Methyltransferases: inactive

How did O=C(CSc1nnnn1-c1ccccc1)Nc1ccc2[nH]c(=O)[nH]c2c1 do in these assays?
Methyltransferases: inactive

What do the screens show for `CNc1nccc(-c2cccnc2Oc2cc(C(=O)Nc3cccc(C(F)(F)F)c3)ccc2C)n1`?
Methyltransferases: inactive

Results for CCCn1c(=O)c2ccc(C(=O)NC3CCCCC3)cc2n2c(=O)n(CC(=O)c3cc(C)ccc3C)nc12 ?
Methyltransferases: inactive

What do the screens show for `CCC(C)C(=O)O[C@H]1[C@H](O)[C@@]2(COC(C)=O)C(CC1(C)C)C1=CCC3[C@@]4(C)CC[C@H](O[C@@H]5O[C@H](C(=O)O)[C@@H](O)[C@H](O)[C@H]5O)[C@@](C)(CO)C4CC[C@@]3(C)[C@]1(C)C[C@@H]2O` (stereo partly drawn)?
Methyltransferases: inactive

What do the screens show for `Cn1c(=O)c2ccc(C(=O)NC3CCCCC3)cc2n2c(SCC(=O)NC3CCCCC3)nnc12`?
Methyltransferases: inactive

Results for Cc1ccc(Cn2c(=O)c3ccccc3n3c(CCC(=O)N4CCN(C5CCCCC5)CC4)nnc23)cc1 ?
Methyltransferases: inactive

Results for COc1ccc2cc3n(c2c1)CC(C)(C(=O)NC1CCCCC1)N(Cc1ccc(Cl)cc1)C3=O (stereo not drawn) ?
Methyltransferases: inactive

How did CCOC(=O)c1cc2n(n1)CC(C)(C(=O)NC1CCCCC1)N(c1cccc(OC)c1)C2=O (stereo not drawn) do in these assays?
Methyltransferases: inactive

Results for S=C(S)OC1CC2CC1C1CCCC21 (stereo not drawn) ?
Methyltransferases: inactive

Results for COc1ccc(CNC(=O)c2cc3n(n2)CC(C)(C(=O)NCc2ccccc2)N(C)C3=O)cc1 (stereo not drawn) ?
Methyltransferases: inactive

Results for COc1cc(COC2OC(CO)C(O)C(O)C2O)cc(OC)c1O (stereo not drawn) ?
Methyltransferases: inactive

Results for Cc1cc(C)cc(NC(=O)Cn2nc3n(CC(C)C)c(=O)c4ccc(C(=O)NCC(C)C)cc4n3c2=O)c1 ?
Methyltransferases: inactive

Results for O=C1Nc2ccccc2/C1=C/c1cc(O)ccc1O ?
Methyltransferases: active

What do the screens show for `COc1cc(CC(=O)O)ccc1O`?
Methyltransferases: inactive

What do the screens show for `N#Cc1cccc(N2CCN(Cc3ccc(F)c(Cl)c3F)CC2)n1`?
Methyltransferases: inactive

Bioassay records as filed in PubChem BioAssay.
